The record followed here is ChEMBL document CHEMBL1961873, “Compounds: GSK PKIS; Assays: Nanosyn kinase panel” (2012).

“And” between values parts separate entries of the source, which are not always exact repeats. Equal values may be shown once.

Experiment [1] deals with Protein kinase C gamma type (Homo sapiens) (UniProt P05129). Particulars: at 1 µM.
Experiment [2] concerns the target T1, Protein kinase C iota type (Homo sapiens) (UniProt P41743).
T1 sequence (whole entry): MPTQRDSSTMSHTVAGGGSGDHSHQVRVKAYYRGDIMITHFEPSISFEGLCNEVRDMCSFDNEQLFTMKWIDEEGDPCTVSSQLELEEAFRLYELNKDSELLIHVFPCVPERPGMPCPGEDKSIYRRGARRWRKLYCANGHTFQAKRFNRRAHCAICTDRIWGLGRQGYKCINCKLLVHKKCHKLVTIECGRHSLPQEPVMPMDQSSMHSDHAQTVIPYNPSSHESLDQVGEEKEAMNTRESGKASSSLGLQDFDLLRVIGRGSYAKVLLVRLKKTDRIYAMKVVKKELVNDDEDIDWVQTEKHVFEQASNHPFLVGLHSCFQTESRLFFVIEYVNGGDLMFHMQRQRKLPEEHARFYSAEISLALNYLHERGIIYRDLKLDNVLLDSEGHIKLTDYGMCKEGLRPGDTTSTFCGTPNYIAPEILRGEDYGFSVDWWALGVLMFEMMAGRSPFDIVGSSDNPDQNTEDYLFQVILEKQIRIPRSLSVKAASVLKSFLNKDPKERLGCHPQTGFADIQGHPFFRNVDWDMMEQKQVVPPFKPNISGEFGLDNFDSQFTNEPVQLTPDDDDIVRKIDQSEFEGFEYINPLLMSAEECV
Particulars: at 0.1 µM.

For experiment [3], the target named is T1, Protein kinase C iota type (Homo sapiens). Particulars: at 1 µM.
The target of experiment [4] is Protein kinase C theta type (Homo sapiens) (UniProt Q04759). Particulars: at 0.1 µM.
Chain of Protein kinase C theta type (Homo sapiens) (Q04759 whole entry, looked up): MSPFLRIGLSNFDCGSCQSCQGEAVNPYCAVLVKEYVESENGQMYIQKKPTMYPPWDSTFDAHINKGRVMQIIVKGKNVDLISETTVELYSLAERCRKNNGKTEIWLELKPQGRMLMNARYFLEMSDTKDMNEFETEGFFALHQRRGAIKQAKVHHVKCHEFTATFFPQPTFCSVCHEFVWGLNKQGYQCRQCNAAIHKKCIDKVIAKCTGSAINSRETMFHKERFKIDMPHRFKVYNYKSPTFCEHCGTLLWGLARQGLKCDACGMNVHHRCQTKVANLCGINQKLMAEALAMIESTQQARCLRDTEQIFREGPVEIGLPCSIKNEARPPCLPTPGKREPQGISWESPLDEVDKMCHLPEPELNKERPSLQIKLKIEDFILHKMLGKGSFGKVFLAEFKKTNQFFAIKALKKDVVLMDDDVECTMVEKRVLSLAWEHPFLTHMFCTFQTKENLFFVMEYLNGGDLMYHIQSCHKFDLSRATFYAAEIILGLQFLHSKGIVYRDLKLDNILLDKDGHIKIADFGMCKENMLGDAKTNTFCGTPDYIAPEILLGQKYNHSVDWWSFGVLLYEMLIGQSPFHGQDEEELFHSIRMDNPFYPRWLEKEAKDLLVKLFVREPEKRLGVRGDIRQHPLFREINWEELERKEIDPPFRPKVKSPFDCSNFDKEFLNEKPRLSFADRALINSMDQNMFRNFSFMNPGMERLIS
Experiment [5] shares this target. Particulars: at 1 µM.
In experiment [6] the target is Protein kinase C beta type (Homo sapiens) (UniProt P05771). Particulars: at 0.1 µM.
Chain of Protein kinase C beta type (Homo sapiens) (P05771 2-671 limits assumed): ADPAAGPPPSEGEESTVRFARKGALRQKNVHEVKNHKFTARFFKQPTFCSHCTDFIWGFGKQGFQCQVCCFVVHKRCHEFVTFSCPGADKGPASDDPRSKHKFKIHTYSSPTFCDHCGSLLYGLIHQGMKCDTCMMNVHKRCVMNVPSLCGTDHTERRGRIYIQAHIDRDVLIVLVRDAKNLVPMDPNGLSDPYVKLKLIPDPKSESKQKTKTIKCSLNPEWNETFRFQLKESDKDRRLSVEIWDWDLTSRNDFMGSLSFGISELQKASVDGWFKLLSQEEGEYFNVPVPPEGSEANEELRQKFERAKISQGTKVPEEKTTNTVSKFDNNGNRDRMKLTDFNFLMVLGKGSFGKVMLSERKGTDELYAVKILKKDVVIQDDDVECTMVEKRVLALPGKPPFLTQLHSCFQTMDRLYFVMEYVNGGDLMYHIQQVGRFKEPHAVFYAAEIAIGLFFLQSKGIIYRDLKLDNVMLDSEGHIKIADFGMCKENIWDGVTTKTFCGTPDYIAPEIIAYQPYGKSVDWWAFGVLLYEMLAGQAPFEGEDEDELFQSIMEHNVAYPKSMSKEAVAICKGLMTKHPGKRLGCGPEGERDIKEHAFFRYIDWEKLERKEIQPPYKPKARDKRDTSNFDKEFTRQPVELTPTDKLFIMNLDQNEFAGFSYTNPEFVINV
Experiment [7] shares this target. Particulars: at 1 µM.
The target in experiment [8] is T2, Serine/threonine-protein kinase D1 (Homo sapiens) (UniProt Q15139).
T2 sequence (whole entry): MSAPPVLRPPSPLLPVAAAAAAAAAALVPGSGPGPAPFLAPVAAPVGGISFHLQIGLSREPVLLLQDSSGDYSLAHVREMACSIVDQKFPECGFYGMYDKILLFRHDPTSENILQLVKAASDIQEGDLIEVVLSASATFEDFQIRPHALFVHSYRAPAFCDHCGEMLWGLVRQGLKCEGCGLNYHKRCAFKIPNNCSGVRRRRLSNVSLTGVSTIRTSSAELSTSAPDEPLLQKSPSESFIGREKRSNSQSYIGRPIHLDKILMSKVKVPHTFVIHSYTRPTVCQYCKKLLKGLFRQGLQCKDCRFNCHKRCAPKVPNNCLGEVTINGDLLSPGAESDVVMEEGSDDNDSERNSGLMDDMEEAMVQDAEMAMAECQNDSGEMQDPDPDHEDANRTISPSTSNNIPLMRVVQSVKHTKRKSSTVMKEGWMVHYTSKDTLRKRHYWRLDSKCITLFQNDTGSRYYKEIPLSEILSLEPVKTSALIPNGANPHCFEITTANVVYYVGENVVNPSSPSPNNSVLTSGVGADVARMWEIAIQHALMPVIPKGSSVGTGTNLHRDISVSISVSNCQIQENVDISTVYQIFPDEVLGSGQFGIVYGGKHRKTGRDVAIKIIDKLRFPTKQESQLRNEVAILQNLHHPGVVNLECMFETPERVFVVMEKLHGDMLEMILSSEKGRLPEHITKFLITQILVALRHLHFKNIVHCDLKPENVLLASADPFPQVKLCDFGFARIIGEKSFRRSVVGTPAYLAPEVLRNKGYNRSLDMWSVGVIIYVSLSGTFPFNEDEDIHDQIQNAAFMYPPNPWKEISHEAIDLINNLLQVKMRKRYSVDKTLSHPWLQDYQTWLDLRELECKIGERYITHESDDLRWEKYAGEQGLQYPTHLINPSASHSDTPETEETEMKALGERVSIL
Particulars: at 0.1 µM.

Experiment [9] has as its target T2, Serine/threonine-protein kinase D1 (Homo sapiens). Particulars: at 1 µM.
Experiment [10] concerns the target T3, Serine/threonine-protein kinase D2 (Homo sapiens) (UniProt Q9BZL6).
T3 sequence (whole entry): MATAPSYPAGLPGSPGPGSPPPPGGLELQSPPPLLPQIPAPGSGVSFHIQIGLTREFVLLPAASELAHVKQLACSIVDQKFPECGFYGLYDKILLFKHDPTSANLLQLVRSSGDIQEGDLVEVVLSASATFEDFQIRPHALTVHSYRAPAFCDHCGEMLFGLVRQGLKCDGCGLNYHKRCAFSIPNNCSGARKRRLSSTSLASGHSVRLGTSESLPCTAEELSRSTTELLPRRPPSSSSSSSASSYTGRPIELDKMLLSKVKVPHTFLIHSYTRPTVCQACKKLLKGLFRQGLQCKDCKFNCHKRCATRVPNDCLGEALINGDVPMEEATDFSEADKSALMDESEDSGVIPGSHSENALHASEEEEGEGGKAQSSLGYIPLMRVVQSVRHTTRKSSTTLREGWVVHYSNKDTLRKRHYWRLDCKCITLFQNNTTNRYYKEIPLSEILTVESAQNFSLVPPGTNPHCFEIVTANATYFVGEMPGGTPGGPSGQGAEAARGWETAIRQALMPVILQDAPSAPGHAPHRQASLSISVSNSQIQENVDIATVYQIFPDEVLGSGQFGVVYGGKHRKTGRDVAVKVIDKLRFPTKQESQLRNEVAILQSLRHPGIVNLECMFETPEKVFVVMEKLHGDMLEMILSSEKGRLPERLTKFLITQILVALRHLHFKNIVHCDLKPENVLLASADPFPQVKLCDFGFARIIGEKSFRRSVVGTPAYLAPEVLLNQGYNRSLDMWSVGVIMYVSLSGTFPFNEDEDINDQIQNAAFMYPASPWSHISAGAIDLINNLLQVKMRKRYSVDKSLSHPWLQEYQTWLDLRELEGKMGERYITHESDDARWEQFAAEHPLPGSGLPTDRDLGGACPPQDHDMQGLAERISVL
Particulars: at 0.1 µM.

For experiment [11], the target named is T3, Serine/threonine-protein kinase D2 (Homo sapiens). Particulars: at 1 µM.
Experiment [12] deals with T4, Serine/threonine-protein kinase D3 (Homo sapiens) (UniProt O94806).
T4 sequence (whole entry): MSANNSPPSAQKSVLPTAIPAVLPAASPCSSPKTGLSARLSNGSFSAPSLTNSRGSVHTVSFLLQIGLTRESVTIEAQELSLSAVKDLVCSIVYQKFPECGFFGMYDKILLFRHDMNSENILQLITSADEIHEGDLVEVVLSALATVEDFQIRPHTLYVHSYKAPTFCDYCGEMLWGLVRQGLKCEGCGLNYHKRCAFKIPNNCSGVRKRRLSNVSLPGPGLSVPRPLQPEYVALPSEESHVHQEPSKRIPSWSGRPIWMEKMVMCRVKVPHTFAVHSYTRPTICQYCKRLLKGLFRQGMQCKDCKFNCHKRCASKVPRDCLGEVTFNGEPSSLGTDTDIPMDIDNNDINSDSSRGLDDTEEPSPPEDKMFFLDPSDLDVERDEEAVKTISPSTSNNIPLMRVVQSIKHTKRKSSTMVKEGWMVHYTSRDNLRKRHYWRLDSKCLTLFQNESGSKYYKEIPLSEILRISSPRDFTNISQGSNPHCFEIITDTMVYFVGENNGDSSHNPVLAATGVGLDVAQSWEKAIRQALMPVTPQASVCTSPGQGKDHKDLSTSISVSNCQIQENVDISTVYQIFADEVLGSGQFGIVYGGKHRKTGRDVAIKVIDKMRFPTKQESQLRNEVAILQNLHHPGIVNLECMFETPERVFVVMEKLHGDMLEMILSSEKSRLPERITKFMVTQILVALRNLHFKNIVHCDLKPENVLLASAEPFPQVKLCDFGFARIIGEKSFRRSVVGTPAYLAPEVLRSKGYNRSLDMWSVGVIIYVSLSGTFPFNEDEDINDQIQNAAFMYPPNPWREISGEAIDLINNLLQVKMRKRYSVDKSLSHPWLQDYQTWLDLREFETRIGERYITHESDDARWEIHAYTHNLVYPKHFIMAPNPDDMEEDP
Particulars: at 0.1 µM.

Experiment [13] has as its target T4, Serine/threonine-protein kinase D3 (Homo sapiens). Particulars: at 1 µM.
In experiment [14] the target is T5, cGMP-dependent protein kinase 1 (Homo sapiens) (UniProt Q13976).
T5 sequence (whole entry): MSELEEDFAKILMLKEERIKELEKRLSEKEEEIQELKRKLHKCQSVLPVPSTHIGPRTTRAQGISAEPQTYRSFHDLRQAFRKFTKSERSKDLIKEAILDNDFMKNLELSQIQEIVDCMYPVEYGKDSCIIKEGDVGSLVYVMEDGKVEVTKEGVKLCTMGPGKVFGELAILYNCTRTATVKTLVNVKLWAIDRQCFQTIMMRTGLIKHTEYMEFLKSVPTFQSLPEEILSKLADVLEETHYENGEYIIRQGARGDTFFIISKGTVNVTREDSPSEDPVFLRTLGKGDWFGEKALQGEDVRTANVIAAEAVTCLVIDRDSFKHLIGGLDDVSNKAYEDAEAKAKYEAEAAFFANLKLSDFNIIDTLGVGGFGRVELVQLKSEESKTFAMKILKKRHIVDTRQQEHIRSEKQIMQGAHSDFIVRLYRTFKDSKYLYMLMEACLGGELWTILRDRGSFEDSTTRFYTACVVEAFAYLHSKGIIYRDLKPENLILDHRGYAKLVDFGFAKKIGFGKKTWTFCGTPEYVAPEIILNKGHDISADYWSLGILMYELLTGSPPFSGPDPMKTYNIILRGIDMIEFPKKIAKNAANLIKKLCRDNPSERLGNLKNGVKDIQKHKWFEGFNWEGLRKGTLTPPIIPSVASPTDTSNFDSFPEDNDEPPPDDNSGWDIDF
Particulars: at 0.1 µM.

For experiment [15], the target named is T5, cGMP-dependent protein kinase 1 (Homo sapiens). Particulars: at 1 µM.
Experiment [16] deals with T6, cGMP-dependent protein kinase 2 (Homo sapiens) (UniProt Q13237).
T6 sequence (whole entry): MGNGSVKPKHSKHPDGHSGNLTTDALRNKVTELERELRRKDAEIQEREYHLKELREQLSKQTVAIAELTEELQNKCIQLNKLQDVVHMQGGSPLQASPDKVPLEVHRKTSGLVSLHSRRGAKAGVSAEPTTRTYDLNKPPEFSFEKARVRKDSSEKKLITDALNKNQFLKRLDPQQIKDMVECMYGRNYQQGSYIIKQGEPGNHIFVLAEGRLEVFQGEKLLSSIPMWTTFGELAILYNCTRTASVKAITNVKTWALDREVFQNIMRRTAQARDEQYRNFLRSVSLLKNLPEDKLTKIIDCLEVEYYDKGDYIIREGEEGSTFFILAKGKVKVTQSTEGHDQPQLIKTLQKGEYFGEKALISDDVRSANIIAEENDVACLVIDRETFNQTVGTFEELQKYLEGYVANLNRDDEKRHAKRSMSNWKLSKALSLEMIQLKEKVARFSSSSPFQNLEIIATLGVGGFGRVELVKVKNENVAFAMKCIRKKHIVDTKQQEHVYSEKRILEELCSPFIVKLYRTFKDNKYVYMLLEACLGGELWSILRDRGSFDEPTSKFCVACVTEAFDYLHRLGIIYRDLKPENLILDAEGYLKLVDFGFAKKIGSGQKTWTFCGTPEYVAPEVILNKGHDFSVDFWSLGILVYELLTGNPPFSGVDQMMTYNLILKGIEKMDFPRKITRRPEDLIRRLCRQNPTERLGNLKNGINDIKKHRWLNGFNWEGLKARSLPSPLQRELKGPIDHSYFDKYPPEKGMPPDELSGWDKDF
Particulars: at 0.1 µM.

Experiment [17] has as its target T6, cGMP-dependent protein kinase 2 (Homo sapiens). Particulars: at 1 µM.
Experiment [18] concerns the target T7, cAMP-dependent protein kinase catalytic subunit PRKX (Homo sapiens) (UniProt P51817).
T7 sequence (whole entry): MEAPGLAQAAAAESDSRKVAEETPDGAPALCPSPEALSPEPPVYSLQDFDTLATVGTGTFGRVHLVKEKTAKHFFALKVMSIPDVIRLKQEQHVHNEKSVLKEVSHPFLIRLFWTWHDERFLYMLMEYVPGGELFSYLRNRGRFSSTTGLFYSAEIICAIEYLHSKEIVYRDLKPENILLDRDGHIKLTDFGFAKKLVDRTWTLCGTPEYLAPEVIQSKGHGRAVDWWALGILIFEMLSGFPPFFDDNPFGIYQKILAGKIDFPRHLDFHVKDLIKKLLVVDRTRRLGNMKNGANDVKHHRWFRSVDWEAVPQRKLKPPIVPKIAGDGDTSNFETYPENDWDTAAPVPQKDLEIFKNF
Particulars: at 0.1 µM.

Experiment [19] deals with T7, cAMP-dependent protein kinase catalytic subunit PRKX (Homo sapiens). Particulars: at 1 µM.
Experiment [20] concerns the target Rho-associated protein kinase 1 (Homo sapiens) (UniProt Q13464). Particulars: at 0.1 µM.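 Also: values are mean percent inhibition of ROCK1.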

Chain of Rho-associated protein kinase 1 (Homo sapiens) (Q13464 2-1354 limits assumed): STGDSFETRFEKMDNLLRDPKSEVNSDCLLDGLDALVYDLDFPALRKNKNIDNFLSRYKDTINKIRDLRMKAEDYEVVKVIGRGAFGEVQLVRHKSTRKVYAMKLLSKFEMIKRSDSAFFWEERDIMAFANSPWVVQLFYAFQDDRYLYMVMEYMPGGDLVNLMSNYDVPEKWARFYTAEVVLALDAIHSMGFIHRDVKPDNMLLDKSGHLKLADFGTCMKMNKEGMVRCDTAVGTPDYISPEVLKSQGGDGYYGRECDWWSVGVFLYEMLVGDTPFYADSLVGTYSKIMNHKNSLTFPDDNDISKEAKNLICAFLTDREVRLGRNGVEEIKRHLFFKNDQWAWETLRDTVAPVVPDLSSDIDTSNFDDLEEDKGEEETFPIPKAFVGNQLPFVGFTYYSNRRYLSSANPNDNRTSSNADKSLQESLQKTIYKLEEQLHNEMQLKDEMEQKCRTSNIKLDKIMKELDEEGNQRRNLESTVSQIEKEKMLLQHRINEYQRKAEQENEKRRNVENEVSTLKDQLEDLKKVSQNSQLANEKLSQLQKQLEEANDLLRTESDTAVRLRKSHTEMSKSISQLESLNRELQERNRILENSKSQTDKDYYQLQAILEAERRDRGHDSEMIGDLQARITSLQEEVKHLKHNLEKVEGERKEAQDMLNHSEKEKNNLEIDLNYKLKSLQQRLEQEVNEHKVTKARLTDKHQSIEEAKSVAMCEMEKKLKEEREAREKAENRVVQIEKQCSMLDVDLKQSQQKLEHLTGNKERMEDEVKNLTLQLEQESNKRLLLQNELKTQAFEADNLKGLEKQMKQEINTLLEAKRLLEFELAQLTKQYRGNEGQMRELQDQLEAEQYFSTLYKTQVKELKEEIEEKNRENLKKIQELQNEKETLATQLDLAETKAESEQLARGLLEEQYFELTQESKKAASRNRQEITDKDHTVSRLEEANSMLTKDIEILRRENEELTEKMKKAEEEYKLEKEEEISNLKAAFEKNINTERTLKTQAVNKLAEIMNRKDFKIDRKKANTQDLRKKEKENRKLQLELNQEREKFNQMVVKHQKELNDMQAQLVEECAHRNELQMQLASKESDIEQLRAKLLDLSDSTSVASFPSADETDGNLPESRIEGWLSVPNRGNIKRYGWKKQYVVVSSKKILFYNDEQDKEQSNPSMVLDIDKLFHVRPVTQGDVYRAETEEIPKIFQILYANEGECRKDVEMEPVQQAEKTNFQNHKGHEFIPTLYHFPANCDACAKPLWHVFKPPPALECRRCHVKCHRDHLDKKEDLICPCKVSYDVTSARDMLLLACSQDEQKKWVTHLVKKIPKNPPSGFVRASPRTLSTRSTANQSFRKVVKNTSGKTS

For `CN1CCN(Cc2ccc(-c3cc4ncnc(Nc5ccc(OCc6cccc(F)c6)c(Cl)c5)c4s3)o2)CC1`, the inhibition was 1.46% and 6.95% in experiment [1]; 1.42% and 1.16% in experiment [2]; 1.76% and 1.19% in experiment [3]; 1.25% and 2.92% in experiment [4]; 0.89% and 4.95% in experiment [5]; 0.98% and 1.08% in experiment [6]. The inhibition is 2.27% and 3.9% in [7]; 3.21% and 5.57% in [8]; 6.44% and 7.02% in experiment [9]; 2.14% and 5.13% in [10]; 4.28% and 7.23% in experiment [11]; 2.56% and 5.35% in experiment [12]. The inhibition in [13] is 4.4% and 6.3%; in experiment [14], 2.05% and 4.47%; in experiment [15], 1.78% and 7.9%; in experiment [16] it was 0.82% and 2.4%; in [17] it was 0.79% and 5.44%; in [18], 1.82% and 3.39%. The inhibition in [19] was 1.45% and 5.71%; in experiment [20] it was 1.65% and 1.83%.
As to `CCOc1ccc2c(-c3ccnc(Nc4cc(OC)cc(C(F)(F)F)c4)n3)cnn2n1`, the inhibition in [1] is 1.98%; in experiment [2] it was 1.79%; in experiment [3], -0.03%; in experiment [4], 0.28%; in [5], -0.68%; in experiment [6], 1.09%. Also, the inhibition was 3.36% in experiment [7]; 0.73% in [8]; 0.65% in experiment [9]; 0.66% in [10]; 0.81% in experiment [11]; -0.03% in experiment [12]. In addition, the inhibition in experiment [13] is 1.2%; in experiment [14], 0.85%; in experiment [15], 7.21%; in experiment [16], 0.36%; in [17], 2.15%; in [18], 0.62%. Further, the inhibition in experiment [19] is 0.2%; in experiment [20], -0.28%.

As a reminder, the inhibition is the change of the read-out against control, counted positive when it falls.
